In the library only some 2.4% were active in any assay of this set; here they are far more common.
ADAM10 inh = human ADAM10 inhibitors, primary screen, biochemical, QFRET, HTS. Disintegrin and metalloproteinase domain-containing protein 10 (Homo sapiens), O14672. recombinant ADAM10, EDANS/DABCYL FRET peptide cleavage, 3 h. inhibition, % at 7 µM. 370,000 compounds, 0.62% hits. AID 720582, 2013;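 active means inhibition above a per-campaign cutoff equal to the mean of compounds falling between control-based bounds plus 3 SD, cut at about 20% in these data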
CendR NRP1 mod = modulators of CendR peptide binding to NRP-1, primary screen, biochemical, fluorescence polarization, uHTS; FAM-RPARPAR peptide binding to NRP-1; inhibition, % at 25 µM; 360,000 compounds, 0.85% hits; AID 602438, 2012;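 active means inhibition or corrected inhibition above about 18%, plus a signal ratio from 0.5 to 1.5, limit read from the data, passing the limit was not always enough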
ADAM17 inh = ADAM17 inhibitors, primary screen, biochemical, QFRET | Disintegrin and metalloproteinase domain-containing protein 17 (Homo sapiens), P78536 | 370,000 compounds, 0.83% hits | inhibition, % at 6.95 µM | recombinant ADAM17, EDANS/DABCYL FRET peptide cleavage;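 active means inhibition above the mean of compounds lying between control limits plus 3 SD, set per campaign, cut at about 8.5% in these data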
A3G deaminase = APOBEC3G DNA deaminase inhibitors, primary screen, biochemical, fluorescence, single-stranded DNA substrate, uHTS. DNA dC->dU-editing enzyme APOBEC-3G (Homo sapiens), Q9HC16. recombinant A3G, ssDNA deamination FAM/TAMRA fluorescence. inhibition, % at 20 µM. 330,000 compounds, 0.28% hits;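 active means inhibition of at least 40% at 20 µM, with no more than 30% in the related APOBEC3A deaminase screen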
Target sequence (Q9HC16 whole entry, looked up): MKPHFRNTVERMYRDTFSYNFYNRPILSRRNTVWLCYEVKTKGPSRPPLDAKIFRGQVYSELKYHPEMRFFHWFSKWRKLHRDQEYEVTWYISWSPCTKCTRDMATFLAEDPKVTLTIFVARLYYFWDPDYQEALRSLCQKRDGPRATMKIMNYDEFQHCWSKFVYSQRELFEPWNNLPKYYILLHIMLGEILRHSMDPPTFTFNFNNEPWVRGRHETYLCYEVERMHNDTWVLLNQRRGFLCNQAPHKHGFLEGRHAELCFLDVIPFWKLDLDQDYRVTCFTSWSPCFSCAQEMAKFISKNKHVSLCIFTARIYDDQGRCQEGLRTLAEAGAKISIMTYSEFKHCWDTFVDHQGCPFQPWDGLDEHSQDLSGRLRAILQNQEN
A3A deaminase = APOBEC3A ssDNA deaminase inhibitors, primary screen, selectivity assay for APOBEC3G inhibitor project, biochemical, FAM/TAMRA oligo cleavage fluorescence; recombinant A3A, FAM/TAMRA ssDNA deamination fluorescence; inhibition, % at 20 µM; 330,000 compounds, 0.41% hits; AID 493011, 2011;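 active means at least 40% inhibition at 20 µM here, with at most 30% in a related deaminase screen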
Target sequence (P31941 whole entry, looked up): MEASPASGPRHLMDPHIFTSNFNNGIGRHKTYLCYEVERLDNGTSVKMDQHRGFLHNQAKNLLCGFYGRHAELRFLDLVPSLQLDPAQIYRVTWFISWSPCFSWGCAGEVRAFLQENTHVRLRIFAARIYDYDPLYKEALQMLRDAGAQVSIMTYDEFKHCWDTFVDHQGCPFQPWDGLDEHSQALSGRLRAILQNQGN
Hits are given with their value; . = inactive; / = not tested or not shown.

SMILES	ADAM10 inh	CendR NRP1 mod	ADAM17 inh	A3G deaminase	A3A deaminase
COCCn1c(SCC(=O)Nc2ccccc2OC)nc2c([nH]c3ccccc32)c1=O	.	26	.	.	.
CCOC(=O)N1CCN(C(=O)COC(=O)c2oc3ccc(OC)cc3c2C)CC1	.	23	.	.	.
CC[C@]1(c2ccccc2)C(=O)N(C(=O)OC)N1C(=O)OC	.	.	10	.	.
CC(C)CCn1c(N2CCCC2)nc2c1c(=O)[nH]c(=O)n2C	.	24.3	.	.	.
Cc1ccc(S(=O)(=O)N2c3ccc(F)cc3C[C@H]2CSc2ccccc2)cc1	.	/	.	/	/
Cc1ccc(C(=O)CSc2nc3cc(S(=O)(=O)N4CCOCC4)ccc3o2)cc1	.	.	.	.	.
O=C(c1ccc(CS(=O)Cc2ccc(Cl)cc2)o1)N1CCN(c2ccccn2)CC1 (stereo not given)	.	.	.	.	.
C=CCN=C(NC#N)SCc1ccccc1	.	36	.	.	.
O=C(CCCOc1ccc(Cl)cc1Cl)N1CCc2ccccc2C1	.	29.4	.	.	.
C=C1CCN(Cc2ccccc2)S(=O)(=O)c2ccccc21	.	.	.	.	.
O=C1CC(c2ccc(Cl)cc2)CC(O)=C1C=NCCO (stereo not given)	.	16	.	.	.
COc1ccc(-c2nnc(SCC(=O)NN=Cc3c(O)ccc4ccccc34)n2-c2ccc(OC)cc2)cc1	.	/	.	/	/
Cn1c(=O)[nH]c(=O)c2c1nc(N1CCOCC1)n2CCCSc1ncccn1	.	21.5	.	.	.
COc1ccc(-n2c(C)cc(C(=O)CSc3ccc(NC(C)=O)cc3)c2C)cc1	.	42	.	.	.
O=C(CN1C(=O)c2ccccc2C1=O)Nc1cccc(S(=O)(=O)Nc2ccccc2Cl)c1	.	32.9	.	.	.
Cc1cc(N2CCNC[C@@H]2C)ccc1N1CCN(Cc2ccccc2)[C@H](C)C1	.	/	.	/	/
COC(=O)[C@@]12CCCCC3=C1N(CCC3)C(=O)[C@H]2CC(=O)NCC12CC3CC(CC(C3)C1)C2	.	/	.	/	/
O=C(CSc1nnc(-c2cccnc2)n1Cc1ccco1)Nc1ccc(Cl)cc1	.	/	.	/	/
Cc1ccc(Cl)cc1N1CCN(C(=O)CN(C2CCCCC2)S(C)(=O)=O)CC1	.	.	.	.	.
CC(=O)N1c2ccccc2C(C)=NCC1C(=O)NC1CCCCC1 (stereo not given)	.	/	.	/	/
COC(=O)[C@]12C[C@H](CC(=O)NCC3CCCCC3)C(=O)N(Cc3ccco3)C1=C[C@H](C(C)C)O[C@@H]2C1CC1	.	/	.	/	/
CCN1CCN(CCNC(=O)CCc2c(C)c3c(C)nn(-c4ccccc4)c3n(C)c2=O)CC1	/	.	/	.	.
N#CCCN(C(=O)Nc1ccccc1)c1ccccc1	.	28	.	.	.
COc1ccc([C@H]2/C=C\CN(C(=O)C3CC3)[C@@H](C)C(=O)N2Cc2ccc(F)cc2)cc1	.	33	.	.	.
O=S1(=O)CCOC[C@H](Cc2ccccc2)N1Cc1cccc(F)c1	.	35	.	.	.
SMILES	ADAM10 inh	CendR NRP1 mod	ADAM17 inh	A3G deaminase	A3A deaminase
COc1cccc(NC(=O)N(C)C[C@H]2OCc3ccccc3-c3c(n(C)c4ccccc34)C(=O)N([C@H](C)CO)C[C@H]2C)c1	.	/	.	/	/
COc1cccc2c1cc1c(=O)n(CC(=O)N3CCCCCC3)nc(C)n12	.	24	.	.	.
CC1OC(OCC2OC(Oc3c(-c4ccc(O)cc4)oc4cc(O)cc(O)c4c3=O)C(O)C(O)C2O)C(O)C(O)C1O (stereo not given)	.	22	.	.	.
COc1ccc2c(c1)OC[C@H]1[C@H]2N2C(=O)CN(CC3CCCO3)C(=O)[C@@]2(C)[C@H]1c1ccccc1 (stereo not given in full)	.	26	.	.	.
CCn1c(=O)c(CCC(=O)NCCN2CCOCC2)c(C)c2c(C)nn(-c3cccc(C)c3)c21	.	28.3	.	.	.
Cc1ccc(NC(=O)COc2ncnc3c(Cl)cc(Cl)cc23)cc1[N+](=O)[O-]	.	25.1	.	.	.
Cn1c(SCC(=O)NNC(=O)c2ccccc2)nnc1C1CC1	.	24	.	.	.
COC(=O)C1=C(C)N(Cc2ccc(C(F)(F)F)cc2)C(=NCc2ccccc2C(F)(F)F)NC1c1ccc(Cl)cc1 (stereo not given)	.	/	.	/	/
COCCn1c(-c2ccc(OC)cc2)cnc1SCC(=O)Nc1cccc2ccccc12	.	26	.	.	.
Cc1ccc(C)c(N2C(=O)c3ccc(C(=O)Nc4ccccn4)cc3C2=O)c1	.	22	.	/	/
COC(=O)Cc1nnn2c1[C@H](C)[C@H](c1ccccc1Br)OC[C@H](C)C2	.	/	.	/	/
COc1ccc(S(=O)(=O)N2CCOCC2)cc1NC(=O)CO/N=C/c1ccccc1OC(F)F	.	.	.	.	.
COc1ccc(C(C(=O)N(C)C2CCCC2)N(Cc2ccc(F)cc2)C(=O)c2ccc3ccccc3c2)cc1OC (stereo not given)	.	/	.	/	/
COCCN1Cc2cc(C(=O)OC)c3c(c2C1=O)c1cc(OC)ccc1n3S(C)(=O)=O	.	/	.	/	/
COc1cc(/C=C2/SC(=O)N(Cc3ccccc3Cl)C2=O)ccc1OCc1ccncc1	.	21	.	.	.
CC(C)(C)OC(=O)NCc1ccc(CNC(=O)c2ncn(Cc3ccccc3)c2C(=O)NCc2ccc(CNC(=O)OC(C)(C)C)cc2)cc1	.	.	.	.	.
CC1=NN(c2ccccc2)C(=O)C1=Cc1ccccc1	.	.	.	/	/
CCN(CC)c1ccc(NC(=O)CSc2nnc(SCc3ccc(Cl)cc3)s2)cc1	.	/	.	/	/
CC(C)[C@H](NC(=O)c1c(F)cccc1F)C(=O)OCC(=O)NNC(=O)c1ccccc1	.	21	.	/	/
COC(=O)CSc1nnc(-c2n[nH]c3c2CCC3)n1N	.	/	.	/	/
COC1=CC(=O)OC(c2ccc(C(F)(F)F)cc2)C1 (stereo not given)	.	26	.	/	/
COc1ccc(NC(=O)Nc2cc(C)nn2-c2ccccc2)cc1	.	/	.	/	/
Cc1ccc(C(=O)NNC(=O)CSc2nnc(C(C)C)n2C)cc1	.	20	.	.	.
CC(C)C[C@@H](CNC(=O)OC(C)(C)C)NC(=O)c1nc[nH]c1C(=O)N[C@@H](CC(C)C)C(=O)CNC[C@H](CC(C)C)NC(=O)c1nc[nH]c1C(=O)N[C@@H](Cc1c[nH]c2ccccc12)C(=O)OC(C)(C)C	.	23	.	.	.
CCOC(=O)C1CCN(C(=O)c2ccc(Cl)c(S(=O)(=O)N3CCOCC3)c2)CC1	.	.	.	.	.
CCCC1CCC2(CC1)CCC2OC(=S)NCc1cccc(F)c1 (stereo not given)	.	/	.	/	/
COc1cc(O)c2c(c1)OC(C)(C)CC2=O	.	.	.	.	.

Compound activity (PubChem)
